Results reported in the supplement of paper PMC6555819.

System: VDR:RXRa (NR concentration 270 nM, RXRa partner concentration 90 nM)
Test: PBM binding z-score (relative to random genomic background probes); higher = stronger binding; sequences stand for … in GC…GCGATTGACAGCGTAGAATGAAGG
Experimental: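 Protein-binding microarray (Agilent 4x180K custom design, double-stranded 60-nt probes: 5' GC cap, 34-nt variable region, 24-nt constant primer region; full probe sequence given). Purified or IVT nuclear receptor:RXRα heterodimers (3:1 NR:RXRα, mostly 270:90 nM) or homodimers were incubated for 1 h in PBS with 2% milk and no ligand, then detected with Alexa488 antibodies. Fluorescence from o1-orientation probes (~5 replicates averaged) was converted to z-scores against 500 random hg19 background probes. Variable regions are seed direct-repeat (DR0–DR5) sites, all their single-nucleotide variants and half-site ablations.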

Row | Sequence | PBM binding z-score
1 | CCTGCCAGGTCATGGTCAGCTAATCTACAGTATG | 2.65
2 | CAAGACAGGTGAAAGGTAACTCAGTCTGGTACGC | 0.87
3 | GCTCACGGGTCAAAGGTTATAGCATGAATAGAAT | 5.38
4 | CGAACTAGGTCATTGACAGAACAGTGAATAGTAA | 1.97
5 | TCTATTAATTGATTAGGGCAACCGAAACAGCGGA | 0.405
6 | TAGCCTAGGTCAGATCGGGCCTGTATACGCTATA | 0.0712
7 | TTACCCAGGTGAAAGGTCGTTGATGCACGCCTTG | 3.08
8 | TCTAGTTAGTCACGGAGGTCACACACGACGGGTA | 4.24
9 | CCTCGGATGACAGAAGGTCAGAGCTGTCCGCTTT | 1.21
10 | CCTCGGAGGACAACAGGAGGTCCGAGCTGCCAGA | -0.665
11 | TCATCTAGGTAAAGGTGAAAGTCGAACGATATGA | 0.95
12 | GCTCGTAGGACAAGGTCAGAGCTTTGTCCGTAGA | 1.4
13 | TCATATAGGTAAAGCTGAAAGTCGAACGATATGA | 0.186
14 | TAGTCTAGGTCATGCGGGCCAGTATAGTGTCGGC | 2.86
15 | ATCTCTAGGTAAAGTTCAGTGAGAGATCGATAGA | 1.64
16 | CTGACTGGGGCAAAGGTTACCATACTCAGTACGA | 2.07
17 | AGTCAAAGTTCATCTAGGTAACGTAAGATATGCT | 4.59
18 | AGTCAAAGTTCAGGACGAGGTAACGAAAAGCACG | 2.95
19 | CCTGCTAGGTCATGGCCAGCTAATCTACAGTATG | 1.43
20 | TCTCGTAGGACACGAAAGGTCAGAGCTCGACATC | 3.09

Row | Sequence | PBM binding z-score
21 | TCAGACAGGTGAAGGTGACTCAGGTACGCAGTCG | 1.04
22 | GTACCGAGGTGAATAGGTCGTTGATGAGTAGGCG | 1.14
23 | TAGCCTAGGTCATGGGCCAGCATACCACGCGAAC | 1.68
24 | ACACCAAGGTGATCGTGAGGTCGTTGATACTAAC | 3.21
25 | CTACCGAGGTGAACAAGGTCGTTGATTACTATTC | 6.42
26 | ACTAATAGTTGACTTAGGGCAACCGATACGACGC | 0.357
27 | TTATATAGGTAAAGGTGAAAGTCGAACGATATGA | 1.07
28 | CCTACTGGGCCATCAGGTCAATGATATCAACGTT | 1.4
29 | TTACCAAGGTGAAGGTCGTTGAACCCTCTGTAGA | 3.04
30 | TAGCCTAGCTCATGGGCCAGTATACCACGCGAAC | -0.717
31 | CCTACTGGGCCAAGGTCATTGGTCAGTCAAAGCA | 3.39
32 | TCATATACGTAATACAGGTGAAAGTCGGCATCTA | 1.29
33 | CGTTAAAGTTCAAGGTAACGTAACAGAAAGCAGC | 3.02
34 | CCGACTGGGGCAGAAACGTTACCATACCATCCGG | -0.901
35 | ATATGTAGGTTACATCCGGGTGATTCAGGCTATG | 0.753
36 | TCATATAGGTAAAGGTGACAGTCGAACGATATGA | 0.874
37 | GCGACTGGGACATCAGCAGGTTACCATAACTTAA | -0.302
38 | GCTTGAAGATCAAGGTTAAGAAAGACTAAGCTAA | 0.0982
39 | CAAACTAGGTCACGAAAGGTCAAAGTCGAATGAC | 6.91
40 | CGTCAAAGTTCGACTAAGGTAACGTAAAGCACGC | 1.83
